Results on 34 molecules are retold here after PubChem BioAssay (NCATS).

Molecules are shown by their SMILES. Results filed as inconclusive are left out. A number with no mark means an inactive call. Active and inactive are the calls of the source. Unless noted, the call rests on the fitted dose curve.

Tested on in one experiment: not listed separately
Description: AP1 Signaling Pathway (AID 357; active means well fitted curve in either direction with a large enough effect, not every such curve was filed as active; further: on the % scale 0 is the no-effect control and ±100 the full control effect). The conditions noted are these: ME-180 (cervical carcinoma) AP-1-bla reporter, EGF-induced, beta-lactamase ratio, 5 h; at 7.69 µM (top of the series) unless noted. The gist of the method: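 AP-1-bla ME-180 cells with beta-lactamase reporter under AP-1 response element, stimulated with EC50 EGF; compounds titrated, 5 hours at 37 degrees Celsius. CCF4 read at 460/530 nm ratio; positive and negative modulators judged by AC50.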
As for `Cc1ccccc1-c1cncnc1NCc1ccccc1`, the activity change, negative = inhibition was -6.25%.

As for `CN(C)C(=O)c1ccc(-c2cc(NCc3cccnc3)ncn2)cc1`, the activity change, negative = inhibition is 11.8%. `Cc1noc(C)c1-c1cc(NCc2cccnc2)ncn1`: the activity change, negative = inhibition was 2.04%. On the same count and under the same terms, the result for `CN(C)c1ncc2nc(-c3cc(F)cc(F)c3)c(=O)n(CCC#N)c2n1` reads 4.37%; that for `c1nc(NC2CCNCC2)c2cc(-c3ccoc3)ccc2n1`, -0.789%. In the case of `Fc1ccc(Nc2ncncc2-c2ccccc2C(F)(F)F)cc1`, the activity change, negative = inhibition is -13.5%. As for `Cc1noc(C)c1-c1nccc(N2CCOCC2)n1`, the activity change, negative = inhibition was 19%. Still for that read-out and setting: the result for `COc1ccccc1CCn1c(=O)c(-c2cccc(F)c2)nc2cncnc21` reads -14.2%; that for `COCCn1c(=O)cnc2cnc(Oc3ccc(OC)cc3)nc21`, -2.08%. As to `O=c1c(-c2ccc(F)cc2)nc2cnc(Oc3ccccc3)nc2n1C1CC1`, the activity change, negative = inhibition was 2.54%. Regarding `COc1ccc(Oc2ncc3nc(C)c(=O)n(C[C@H]4CCCO4)c3n2)cc1`, the activity change, negative = inhibition was -5.04%. The same measure, in the same setting: the result for `COCCNc1nc(-c2ccccc2Cl)nc2ccccc12` reads -0.0888%. In the case of `CN(C)c1ccc(-c2ccc3ncnc(N(C)C)c3c2)cc1`, the activity change, negative = inhibition was -10.3%. Consider `COCCn1c(=O)c(C)nc2cnc(N(C)C)nc21`, for which the activity change, negative = inhibition was 3.65%.

Regarding `COCCNc1ncnc2ccc(-c3cccc(NS(C)(=O)=O)c3)cc12`, the activity change, negative = inhibition is -19.3%.

As for `CC(=O)NCCNc1ncncc1-c1ccc(N(C)C)cc1`, the activity change, negative = inhibition is -11.6%.

Consider `COc1ccc(Oc2ncc3nc(-c4ccc(OC)cc4)c(=O)n(C)c3n2)cc1`, for which the activity change, negative = inhibition is -7.57%.

As for `CN1CCN(c2ccnc(-c3ccoc3)n2)CC1`, the activity change, negative = inhibition is 21.7%.

Regarding `Cc1ccccc1-c1nccc(NCc2cccs2)n1`, the activity change, negative = inhibition was -5.62%. As for `Cc1cccc(CNc2cc(-c3c(C)noc3C)ncn2)c1`, the activity change, negative = inhibition was -5.03%.

Turning to `O=c1cnc2cnc(Oc3cccc(Cl)c3)nc2n1C[C@H]1CCCO1`, the activity change, negative = inhibition was -1.71%. `CS(=O)(=O)Nc1cccc(-c2ccc3ncnc(NC4CC4)c3c2)c1`: the activity change, negative = inhibition is -14.5%. Take `COc1ccc(-n2c(=O)cnc3cnc(N(C)C)nc32)cc1`: the activity change, negative = inhibition was -17.5%. Still for that read-out and setting: the result for `COc1cccc(Nc2ncc3nc(C)c(=O)n(C4CC4)c3n2)c1` reads -16.4%; that for `CC(=O)NCCNc1ncnc2ccc(-c3ccoc3)cc12`, -5.21%. For `CNc1ncnc2ccc(-c3ccccc3CN(C)C)cc12`, the activity change, negative = inhibition was -22.5%. On the same count and under the same terms, the result for `COCCn1c(=O)c(C)nc2cnc(Oc3ccc(OC)cc3)nc21` reads -18.9%; that for `c1cncc(CNc2ncncc2-c2cccnc2)c1`, 3.11%; that for `CN(C)C(=O)c1ccc(-c2cc(Nc3ccccc3)ncn2)cc1`, -5.39%. Turning to `COCCNc1ncnc2ccc(-c3ccoc3)cc12`, the activity change, negative = inhibition was -23.8%. Consider `COc1cccc(Cn2c(=O)cnc3cncnc32)c1`, for which the activity change, negative = inhibition was 13.8%.

For `CCNc1ncc2nc(-c3cn(C)c4ccccc34)c(=O)n(C)c2n1`, the activity change, negative = inhibition is -15.1%.

The target in another experiment is Cytochrome P450 1A2 (Homo sapiens) (UniProt P05177). Description: p450-cyp1a2 (AID 410). Further: potency means the concentration at half of the fitted maximal effect.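 On activity change, negative = inhibition: -100% = full effect of reference inhibitor.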 The settings on record: recombinant CYP1A2, luciferin-ME demethylation, luminescence; series mostly up to 57 µM; activity change, negative = inhibition: at the top concentration. In outline: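 Luminescent demethylation readout: Luciferin-ME (100uM, equal to Km) turned over by 20nM CYP1A2 for 60 min at room temperature after NADPH regeneration addition, following 10 min compound preincubation. Normalization used 57 uM furafylline as full inhibition.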
Sequence of Cytochrome P450 1A2 (Homo sapiens) (P05177 whole entry, looked up): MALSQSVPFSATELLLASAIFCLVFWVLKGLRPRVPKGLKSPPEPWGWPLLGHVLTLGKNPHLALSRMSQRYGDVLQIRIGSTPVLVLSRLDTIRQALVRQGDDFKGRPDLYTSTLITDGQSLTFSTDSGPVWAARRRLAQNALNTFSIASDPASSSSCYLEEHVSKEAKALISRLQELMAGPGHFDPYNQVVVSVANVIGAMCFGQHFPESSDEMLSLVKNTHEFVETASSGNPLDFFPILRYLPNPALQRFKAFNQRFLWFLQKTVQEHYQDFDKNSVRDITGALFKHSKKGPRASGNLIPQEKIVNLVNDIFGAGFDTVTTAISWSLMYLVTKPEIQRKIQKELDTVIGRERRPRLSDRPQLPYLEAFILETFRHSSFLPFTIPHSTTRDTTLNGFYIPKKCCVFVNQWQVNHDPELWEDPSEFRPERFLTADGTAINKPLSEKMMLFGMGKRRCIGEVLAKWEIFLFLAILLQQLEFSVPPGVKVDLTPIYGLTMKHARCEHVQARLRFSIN
Consider `Cc1ccccc1-c1cncnc1NCc1ccccc1`, for which the Potency is 12.6 µM (active).

`CN(C)C(=O)c1ccc(-c2cc(NCc3cccnc3)ncn2)cc1`: the Potency is 20 µM (active).

Take `Cc1noc(C)c1-c1cc(NCc2cccnc2)ncn1`: the Potency is 1 µM (active). For the molecule `CN(C)c1ncc2nc(-c3cc(F)cc(F)c3)c(=O)n(CCC#N)c2n1`, the “activity change, negative = inhibition” value is -15.7%.

For the molecule `c1nc(NC2CCNCC2)c2cc(-c3ccoc3)ccc2n1`, the Potency was 25.1 µM (active). Regarding `Fc1ccc(Nc2ncncc2-c2ccccc2C(F)(F)F)cc1`, the Potency is 20 µM (active). For `Cc1noc(C)c1-c1nccc(N2CCOCC2)n1`, the Potency was 0.631 µM (active).

As to `COc1ccccc1CCn1c(=O)c(-c2cccc(F)c2)nc2cncnc21`, the Potency was 1.58 µM (active). Regarding `COCCn1c(=O)cnc2cnc(Oc3ccc(OC)cc3)nc21`, the Potency is 5.01 µM (active). On the same count and under the same terms, to `COc1ccc(Oc2ncc3nc(C)c(=O)n(C[C@H]4CCCO4)c3n2)cc1` belongs 12.6 µM (active); to `CCNc1ncc2nc(-c3cccs3)c(=O)n(C)c2n1`, 1.58 µM (active); to `COCCNc1nc(-c2ccccc2Cl)nc2ccccc12`, 0.126 µM (active). Regarding `CN(C)c1ccc(-c2ccc3ncnc(N(C)C)c3c2)cc1`, the Potency was 0.158 µM (active). Take `COCCn1c(=O)c(C)nc2cnc(N(C)C)nc21`: the Potency is 3.98 µM (active). The same measure, in the same setting: to `COCCNc1ncnc2ccc(-c3cccc(NS(C)(=O)=O)c3)cc12` belongs 0.794 µM (active); to `CC(=O)NCCNc1ncncc1-c1ccc(N(C)C)cc1`, 6.31 µM (active). In the case of `COc1ccc(Oc2ncc3nc(-c4ccc(OC)cc4)c(=O)n(C)c3n2)cc1`, the Potency was 3.16 µM (active).

Take `CN1CCN(c2ccnc(-c3ccoc3)n2)CC1`: the Potency was 12.6 µM (active). The same measure, in the same setting: to `Cc1ccccc1-c1nccc(NCc2cccs2)n1` belongs 0.501 µM (active). The same measure, in the same setting: the result for `Cc1cccc(CNc2cc(-c3c(C)noc3C)ncn2)c1` reads 1 µM (active); that for `O=c1cnc2cnc(Oc3cccc(Cl)c3)nc2n1C[C@H]1CCCO1`, 5.01 µM (active); that for `CS(=O)(=O)Nc1cccc(-c2ccc3ncnc(NC4CC4)c3c2)c1`, 0.631 µM (active). The same measure, in the same setting: to `COc1ccc(-n2c(=O)cnc3cnc(N(C)C)nc32)cc1` belongs 5.01 µM (active). With `COc1cccc(Nc2ncc3nc(C)c(=O)n(C4CC4)c3n2)c1`, the Potency was 1.26 µM (active). Take `CC(=O)NCCNc1ncnc2ccc(-c3ccoc3)cc12`: the Potency is 12.6 µM (active). Take `CNc1ncnc2ccc(-c3ccccc3CN(C)C)cc12`: the Potency is 3.16 µM (active). Regarding `c1csc(CNc2ncnc3ccc(-c4ccoc4)cc23)c1`, the Potency was 3.16 µM (active).

Take `COCCn1c(=O)c(C)nc2cnc(Oc3ccc(OC)cc3)nc21`: the Potency was 15.8 µM (active). Still for that read-out and setting: the result for `c1cncc(CNc2ncncc2-c2cccnc2)c1` reads 5.01 µM (active); that for `CN(C)C(=O)c1ccc(-c2cc(Nc3ccccc3)ncn2)cc1`, 12.6 µM (active). Still for that read-out and setting: the result for `COCCNc1ncnc2ccc(-c3ccoc3)cc12` reads 15.8 µM (active); that for `COc1cccc(Cn2c(=O)cnc3cncnc32)c1`, 15.8 µM (active). On the same count and under the same terms, to `CCNc1ncc2nc(-c3cn(C)c4ccccc34)c(=O)n(C)c2n1` belongs 0.1 µM (active).
